Assay outcomes as filed in PubChem BioAssay.
esBAF inh – SWI/SNF esBAF complex inhibition; mouse ES cells, Bmi1-luciferase knock-in reporter, 24 h; 100% = twice the neutral-well signal; reporter increase, % at 12.5 µM; actives 2% (n = 350,000); AID 602393; in the data active = activation above about 40%; inconclusive = no clear call, values can overlap the other calls;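 note: 0% = median of the plate's neutral control wells and 100% = double that signal; a rise in the Bmi1 reporter signal indicates esBAF inhibition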
FXN GAA850 act – increases GAA850 frataxin promoter reporter activity | HEK293 lucGAA850 FXN promoter luciferase reporter, 24 h; percent of 10 µM SAHA response | activation, % at 6 µM | actives 0.56% (n = 360,000) | AID 540364;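 active = activation above the average of all compounds screened plus 3 SD, cutoff fixed separately per campaign, cut at about 7.5% in these data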;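 note: 0% = DMSO wells and 100% = 10 µM SAHA wells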
Wnt bcat act – activates Wnt/beta-catenin signaling in a reporter cell assay; activator, plate reader; activation, % at 9.35 µM; actives 1.2% (n = 300,000); AID 743398; in the data active = activation above about 30%, passing the limit was not always enough; inconclusive = no clear call, values can overlap the other calls;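 note: 0% = neutral control wells and 100% = positive control wells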
MITF TRPM1 HTS – activators of MITF-driven TRPM1 promoter activity in SK-MEL-5 cells. SK-MEL-5 TRPM1-promoter luciferase, 24 h; % of positive control, neutral wells = 0. activation, % at 12.5 µM. actives 0.75% (n = 300,000). AID 588334;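 active = mean activation of at least 80% with every replicate also reaching 80%; inconclusive = mean reaches 80% but some replicate falls short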;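 note: 0% = neutral control wells and 100% = parthenolide positive control wells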
The depositor's hits bear a star; ? = inconclusive; / = no result shown. A selection: hits, their analogues and other compounds. The true share with any hit is near 2.8%.

SMILES	esBAF inh	FXN GAA850 act	Wnt bcat act	MITF TRPM1 HTS
CCCNC(=O)C[C@@H]1CC[C@H]2[C@@H](COc3ccc(NC(=O)c4cccc(Cl)c4)cc3C(=O)N2C)O1	10	/	/	/
CC(C)NC(=O)Nc1cccc2c1O[C@H](CN(C)S(=O)(=O)c1ccccc1)[C@H](C)CN([C@H](C)CO)C2=O	2	/	/	/
Cc1cc(NC(=O)Nc2ccc(Cl)cc2)no1	47*	2	8	44
C[C@@H]1CN([C@@H](C)CO)C(=O)c2cc(NS(C)(=O)=O)ccc2O[C@@H]1CN(C)C(=O)Nc1cccc2ccccc12	-3	/	/	/
O=C1CCC[C@@H]2C[C@@]3(C[C@@H]4CCN1[C@H]24)Nc1cc(Cl)c(Cl)cc1NC3=NCc1ccccc1	74*	-3	9	1
C[C@@H]1CN([C@@H](C)CO)C(=O)Cc2cc(NS(=O)(=O)c3ccccc3)ccc2O[C@H]1CN(C)CC1CCCCC1	2	/	/	/
COc1cc(C(=O)Nc2ccc(O)cc2C(=O)O)ccc1OC(C)=O	/	-2	/	-6
CCCN1C[C@@H](C)[C@@H](OC)CN(C)C(=O)c2ccc(NC(=O)C3CC3)cc2OC[C@@H]1C	7	/	/	/
O=C(c1cnn(-c2cccc(F)c2)c1)c1ccccc1O	/	-1	37*	46
O=C(Nc1ccccc1)OCCCCOC(=O)Nc1ccccc1	-2	2	0	-9
Cc1cccc(-c2nc(C#N)c(N3CCC(C)CC3)o2)c1	10	0	18	-1
COc1ccc(NC(=O)c2cc(-c3ccccc3Cl)on2)cc1	63*	2	?	/
CSc1nnc2c(n1)c(C)nn2-c1cccc(C)c1	45*	4	37*	/
CC(=O)N(C)C[C@H]1Oc2ncc(-c3ccc(C#N)cc3)cc2C(=O)N([C@H](C)CO)C[C@H]1C	-4	/	/	/
Cn1c(C(=O)NCc2cccs2)cc2oc3ccccc3c21	52*	-3	11	41
COc1ccc(OCc2ccc(C(=O)O)cc2)cc1	51*	0	/	34
Nc1nc(-c2ccc3c(c2)CCO3)cs1	/	3	34*	52
COc1ccc(NC(=O)c2ccc(NC(=O)c3ccncc3)cc2)cc1	-2	-1	-2	3
CCCN1C(=O)c2ccc(C(=O)NC3=NCCS3)cc2C1=O	20	-1	/	1
Cc1cc(C(=O)Nc2ccc3[nH]ccc3c2)no1	26	4	59*	64
CCCn1cnc2cc(NCc3ccccc3O)ccc21	57*	4	8	30
Cc1ccc(S(=O)(=O)N(C(=O)c2ccncc2)c2ccc(OC(=O)c3ccncc3)cc2)c(C)c1	/	0	-1	-8
O=C(COc1ccccc1Cl)Nc1ccccc1C(=O)N1CCCCC1	61*	3	-1	43
COc1cc(Cl)ccc1OCc1cc(C(=O)N2C[C@H]3CC[C@H]2C3)no1	63*	2	-1	55
Cc1cccc(NC(=O)N2CCN(Cc3ccc(Cl)cc3)CC2)c1	2	1	0	-13
SMILES	esBAF inh	FXN GAA850 act	Wnt bcat act	MITF TRPM1 HTS
O=C1C2C3C=CC(C3=C3CCCCC3)C2C(=O)N1c1ccccc1 (centres undefined)	-4	-1	5	-6
CC(=O)Nc1ccc2c(c1)ncn2-c1ccc(C)cc1	/	5	43*	39
[O-]/[N+](=C\c1ccco1)c1ccc(Cl)cc1	88*	2	26	58
NC(=O)c1ccc(NC(=O)c2ccc3c(c2)OCO3)cc1	22	4	-1	88*
Cc1ccn(CC(=O)NC2CC(C)(C)Cc3c2cnn3-c2ccc(F)cc2)n1 (centres undefined)	42*	4	-2	61
C[C@H]1CN([C@@H](C)CO)C(=O)c2cc(-c3ccc(C#N)cc3)cnc2O[C@H]1CN(C)C(=O)CN(C)C	-5	/	/	/
O=C(C[C@@H]1C=C[C@@H](NC(=O)c2cccc(F)c2)[C@@H](CO)O1)NCCN1CCCC1	3	/	/	/
CN(C)c1ccc(C(=O)OCC(=O)c2ccc[nH]2)cc1	72*	3	9	137*
CCOc1cc(/C=C/c2ccc3cccc([N+](=O)[O-])c3n2)ccc1O	/	5	14	4
C[C@@H]1CCCCO[C@H](CN(C)S(=O)(=O)c2cn(C)cn2)[C@@H](C)CN([C@H](C)CO)C(=O)c2cc(NC(=O)C3CCCCC3)ccc2O1	-2	/	/	/
Cc1nc2ccccc2c(=O)n1Nc1cccc(Cl)c1	/	2	-5	-3
N#C/C(=C\c1ccc(OC(=O)c2cccs2)cc1)c1nc2ccccc2[nH]1	/	-3	35*	58
Cc1ccc(C(=O)Nc2nnc(COc3ccccc3)s2)cc1	/	1	0	-21
CCOc1ccc(-c2nc(CSc3nnc(N)s3)cs2)cc1	49*	7	/	79
CN(C(=O)/C=C/c1ccccc1)C1CCCCC1	/	4	48*	/
CC(=O)c1ccc(NC(=O)c2cc3ccccc3o2)cc1	39	3	39*	31
CCC(=O)Nc1nnc(-c2cccs2)s1	/	2	-2	8
CC(C)c1ccc(NC(=O)C2CC3CCC2C3)cc1 (centres undefined)	57*	4	11	/
C[C@H]1CN([C@@H](C)CO)C(=O)c2c(c3ccccc3n2C)-c2ccccc2CO[C@H]1CN(C)C(=O)Nc1ccc2c(c1)OCO2	60*	/	/	/
CSc1ncccc1C(=O)OCC(=O)c1ccc(Cl)s1	7	-3	-1	/
O=S(=O)(N[C@H]1CC[C@@H](CCn2cc(C3(O)CCCC3)nn2)O[C@H]1CO)c1ccc(F)cc1	-3	/	/	/
Cc1cccc(NC(=O)c2cc3ccccc3oc2=O)c1	-17	3	15	12
O=C(NC(=S)Nc1ccccc1)c1ccc(-c2ccccc2)cc1	62*	3	19	47
O=C(/C=C/c1cccs1)c1ccc(N2CCOCC2)cc1	52*	0	7	20
COc1cccc(C(=O)Nc2ccc3c(c2)OC[C@@H](C)N(C(C)=O)C[C@@H](C)[C@H](OC)CN(C)C3=O)c1	-3	/	/	/
SMILES	esBAF inh	FXN GAA850 act	Wnt bcat act	MITF TRPM1 HTS
C[C@H](CO)N1C[C@H](C)[C@H](CN(C)C(=O)NC2CCCC2)Oc2ncc(C#CCN(C)C)cc2C1=O	-5	/	/	/
O=C(Nc1ccccc1)C1=C[C@H](c2ccc3c(c2)OCO3)C[C@H](OCCCCO)O1	48*	4	10	30
FC(F)(F)c1ccccc1Cc1c(-c2ccc(Cl)cc2)nc2ccc(Cl)cn12	64*	/	11	/
CCN=c1scc(-c2ccc(F)cc2)n1/N=C/c1ccccn1	/	8.8*	17	91*
C[C@@H]1CN([C@H](C)CO)C(=O)Cc2cc(NS(C)(=O)=O)ccc2O[C@H]1CN(C)S(=O)(=O)c1ccc(Cl)cc1	2	/	/	/
Cc1ccc2c(c1)sc1nc(=O)n(-c3ccc(Cl)cc3)c(=O)n12	23	1	/	/
Cc1ccc(SCC(=O)Nc2nccs2)cc1	24*	2	0	58
COc1ccccc1NC(=O)Nc1nc(CC(=O)Nc2ccc(N(C)C)cc2)cs1	51*	3	5	15
